{
  "source": "paper PMC5869772",
  "about": "“Quantitative profiling of BATF family proteins/JUNB/IRF hetero-trimers using Spec-seq”",
  "experiment_in_all_cases": "Spec-seq (EMSA and sequencing of bound and unbound bands); 100 nM BATFx-JUNB, 1 uM dsDNA library, 50 mM K acetate, 20 mM Tris-acetate, 10 mM Mg acetate, 100 ug/ml BSA, pH 7.9, 10% glycerol, 30 min on ice; native 9% PAGE at 4 C; low values mean tight binding",
  "details_in_all_cases": "protein: recombinant;recombinant; tags: N-terminal mCherry-TEV, cleaved off;C-terminal 6His; copies: 1;1; dsDNA, one strand shown",
  "key": {"[1]": {"target": "T1, BATF;JUNB (human;human, UniProt Q16520;P17275 1-125;148-347, |)", "T1 sequence 1": "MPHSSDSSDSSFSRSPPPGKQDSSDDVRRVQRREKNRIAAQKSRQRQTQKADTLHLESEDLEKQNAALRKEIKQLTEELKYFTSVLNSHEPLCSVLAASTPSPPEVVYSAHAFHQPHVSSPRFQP", "T1 sequence 2": "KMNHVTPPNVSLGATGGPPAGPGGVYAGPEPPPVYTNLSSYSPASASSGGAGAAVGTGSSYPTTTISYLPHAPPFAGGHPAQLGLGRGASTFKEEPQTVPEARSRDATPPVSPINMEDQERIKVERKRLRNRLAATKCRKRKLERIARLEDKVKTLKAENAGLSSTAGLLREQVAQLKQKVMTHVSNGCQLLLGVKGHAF", "procedure,_shortened": "(§1)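 The protein, at 100 nM, was incubated with 1 μM double-stranded degenerate DNA library for 30 min on ice in NEB Cutsmart buffer with 10% glycerol, then resolved by native 9% PAGE at 4 °C. Excised bound and unbound bands were PCR-barcoded and Illumina-sequenced, and each sequence's relative binding energy in kT is −ln of its bound/unbound read-count ratio.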"}, "[2]": {"target": "T2, BATF2 (bZIP);JUNB (human;human, UniProt Q8N1L9;P17275 1-142;148-347, |)", "T2 sequence 1": "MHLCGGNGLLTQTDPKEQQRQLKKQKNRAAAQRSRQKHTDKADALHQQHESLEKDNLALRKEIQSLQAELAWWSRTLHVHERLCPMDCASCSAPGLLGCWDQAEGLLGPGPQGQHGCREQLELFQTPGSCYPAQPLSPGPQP", "T2 sequence 2": "T1 sequence 2", "procedure,_shortened": "as §1"}, "[3]": {"target": "T3, BATF3;JUNB (human;human, UniProt Q9NR55;P17275 1-127;148-347, |)", "T3 sequence 1": "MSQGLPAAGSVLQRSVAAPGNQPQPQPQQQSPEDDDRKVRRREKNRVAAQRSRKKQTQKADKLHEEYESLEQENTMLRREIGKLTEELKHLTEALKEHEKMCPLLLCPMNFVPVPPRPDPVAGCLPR", "T3 sequence 2": "T1 sequence 2", "procedure,_shortened": "as §1"}},
  "data": [
    {"sequence": "GATAGTCTCATTTTCACCCCGTGAAATCACGTCATTGTTCCATTACAGTATCTGT", "values": [
      {"measurement": "binding signal", "setting": "[1]", "value": -0.743, "unit": "kT"},
      {"measurement": "binding signal", "setting": "[2]", "value": -0.494, "unit": "kT"},
      {"measurement": "binding signal", "setting": "[3]", "value": -1.33, "unit": "kT"}
    ]},
    {"sequence": "GATAGTCTCATTTTCACCCCGTGAAATGCGTCATTTGTTCCATTACAGTATCTGT", "values": [
      {"measurement": "binding signal", "setting": "[1]", "value": -0.941, "unit": "kT"},
      {"measurement": "binding signal", "setting": "[2]", "value": -0.434, "unit": "kT"},
      {"measurement": "binding signal", "setting": "[3]", "value": -1.03, "unit": "kT"}
    ]},
    {"sequence": "GATAGTCTCATTTTCACCCCGTGAAATTAGTCATTTGTTCCATTACAGTATCTGT", "values": [
      {"measurement": "binding signal", "setting": "[1]", "value": -0.885, "unit": "kT"},
      {"measurement": "binding signal", "setting": "[2]", "value": -0.599, "unit": "kT"},
      {"measurement": "binding signal", "setting": "[3]", "value": -1.19, "unit": "kT"}
    ]},
    {"sequence": "GATAGTCTCATTTTCACCCCGTGAAATGATTCATTTGTTCCATTACAGTATCTGT", "values": [
      {"measurement": "binding signal", "setting": "[1]", "value": -0.784, "unit": "kT"},
      {"measurement": "binding signal", "setting": "[2]", "value": -0.369, "unit": "kT"},
      {"measurement": "binding signal", "setting": "[3]", "value": -0.839, "unit": "kT"}
    ]},
    {"sequence": "GATAGTCTCATTTTCACCCCGTGAAATGAGTAAATTGTTCCATTACAGTATCTGT", "values": [
      {"measurement": "binding signal", "setting": "[1]", "value": -0.0981, "unit": "kT"},
      {"measurement": "binding signal", "setting": "[2]", "value": 0.684, "unit": "kT"},
      {"measurement": "binding signal", "setting": "[3]", "value": 0.363, "unit": "kT"}
    ]},
    {"sequence": "GATAGTCTCATTTTCACCCCGTGAAATGACACACTTGTTCCATTACAGTATCTGT", "values": [
      {"measurement": "binding signal", "setting": "[1]", "value": -0.0204, "unit": "kT"},
      {"measurement": "binding signal", "setting": "[2]", "value": 0.55, "unit": "kT"},
      {"measurement": "binding signal", "setting": "[3]", "value": 0.362, "unit": "kT"}
    ]},
    {"sequence": "GATAGTCTCATTTTCACCCCGTGAAATAGAGTCATTGTTCCATTACAGTATCTGT", "values": [
      {"measurement": "binding signal", "setting": "[1]", "value": -0.357, "unit": "kT"},
      {"measurement": "binding signal", "setting": "[2]", "value": 0.163, "unit": "kT"},
      {"measurement": "binding signal", "setting": "[3]", "value": -0.29, "unit": "kT"}
    ]},
    {"sequence": "GATAGTCTCATTTTCACCCCGTGAAATTGCGTCATTGTTCCATTACAGTATCTGT", "values": [
      {"measurement": "binding signal", "setting": "[1]", "value": -0.89, "unit": "kT"},
      {"measurement": "binding signal", "setting": "[2]", "value": -0.761, "unit": "kT"},
      {"measurement": "binding signal", "setting": "[3]", "value": -1.72, "unit": "kT"}
    ]},
    {"sequence": "GATAGTCTCATTTTCACCCCGTGAAATGACCCACTTGTTCCATTACAGTATCTGT", "values": [
      {"measurement": "binding signal", "setting": "[1]", "value": 0.593, "unit": "kT"},
      {"measurement": "binding signal", "setting": "[2]", "value": 1.04, "unit": "kT"},
      {"measurement": "binding signal", "setting": "[3]", "value": 0.927, "unit": "kT"}
    ]},
    {"sequence": "GATAGTCTCATTTTCACCCCGTGAAATTGGGTCATTGTTCCATTACAGTATCTGT", "values": [
      {"measurement": "binding signal", "setting": "[1]", "value": 0.183, "unit": "kT"},
      {"measurement": "binding signal", "setting": "[2]", "value": 0.516, "unit": "kT"},
      {"measurement": "binding signal", "setting": "[3]", "value": -0.0123, "unit": "kT"}
    ]},
    {"sequence": "GATAGTCTCATTTTCACCCCGTGAAACCGAGTCATTGTTCCATTACAGTATCTGT", "values": [
      {"measurement": "binding signal", "setting": "[1]", "value": -0.617, "unit": "kT"},
      {"measurement": "binding signal", "setting": "[2]", "value": 0.173, "unit": "kT"},
      {"measurement": "binding signal", "setting": "[3]", "value": -0.192, "unit": "kT"}
    ]},
    {"sequence": "GATAGTCTCATTTTCACCCCGTGAAACGAGTCATTTGTTCCATTACAGTATCTGT", "values": [
      {"measurement": "binding signal", "setting": "[1]", "value": -0.477, "unit": "kT"},
      {"measurement": "binding signal", "setting": "[2]", "value": 0.283, "unit": "kT"},
      {"measurement": "binding signal", "setting": "[3]", "value": -0.111, "unit": "kT"}
    ]}
  ]
}
